Drawing on PubChem BioAssay AID463173 (ICCB-Longwood Screening Facility, Harvard Medical School, 2010), this text covers survival for 90 compounds.

SMILES strings stand for the structures. Among all 52,000 compounds or so, about 4,300 (8.3%) were called active. This is one part of a sample in which actives are shown more often than they occur. A number with no mark means an inactive call. Rule as the data show it: active = survival mostly below about 52% (no sharp cut-off); inactive = mostly above about 56%.

For this assay, the system named is DeltatarO mutant. In words: growth inhibition of S. aureus wild type versus tarO mutant, primary screen, teichoic acid synthesis inhibitors, RN4220, OD600 (AID 463173). The following applies: OD600, 18 h, active compounds read low, screened at 18.75 µg/mL (by protocol).
In the case of `CCOC(=O)c1ccc(NC(=O)Nc2cccc(OCc3cc(=O)n4ccc(C)cc4n3)c2)cc1`, the survival is 68%.

As for `Cc1ccc(OC(=O)c2cc(-c3ccccc3)nc3ccc(C)cc23)cc1`, the survival is 49% (active).

Take `COc1cc(CNc2ccc3[nH]c(=O)[nH]c3c2)cc(Cl)c1OCc1ccccc1F`: the survival was 78%.

As for `COc1ccccc1CC(=O)Nc1ccc2nc(N3CCC(C)CC3)cc(C)c2c1`, the survival was 61%.

On to `CCOC(=O)c1ccccc1NC(=O)Cn1c(=O)n(-c2ccc(CC)cc2)c(=O)c2c(C)c(C(=O)N(C)C)sc21`, for which the survival was 0% (active).

Take `CN(C)CCNC(=O)c1ccc(-n2c(-c3ccccc3)cc3c2CCCCC3)cc1`: the survival was 53%.

In the case of `COc1ccc(CCNC(=O)c2csc3c2CCCCC3)c(OC)c1`, the survival was 66%.

For the compound `CCc1nnc(NC(=O)C(=O)c2cc(C)n(-c3ccccc3)c2C)s1`, the survival was 77%.

With `COC(=O)CN1C(=O)CSc2ccc(S(=O)(=O)Nc3ccc(F)c(Cl)c3)cc21`, the survival was 83%.

Turning to `CCOC(=O)c1cc(S(=O)(=O)NCc2ccc(Cl)cc2)[nH]n1`, the survival is 87%.

Turning to `O=C(Nc1ccccn1)NC12CC3CC(CC(C3)C1)C2`, the survival is 106%.

Consider `O=c1c2oc3ccccc3c2n(Cc2cccc(C(F)(F)F)c2)c(=O)n1Cc1ccc2c(c1)OCO2`, for which the survival is 108%.

As to `COC(=O)c1ccc(NC(=O)CSc2ccc(-c3sc(-c4ccccc4)nc3C)nn2)cc1`, the survival was 56% (active).

For `COc1ccccc1CNC(=O)c1cc(S(=O)(=O)N2CCCC(C)C2)cn1C` (stereo not given), the survival is 93%.

Consider `Cc1ccccc1C(=O)Nc1cccc(C(=O)OCc2cc(=O)n3c(C)csc3n2)c1`, for which the survival was 87%.

For `Cc1ccc(-c2cc(C(F)(F)F)n3nc(-c4cccc(Br)c4)cc3n2)cc1`, the survival is 46% (active).

Consider `CCOc1ccc(N(CC)C(=O)c2cc3c(s2)-c2ccccc2OC3)cc1`, for which the survival was 76%.

For `CCC(C(=O)Nc1ccccc1OC)n1c(C(=O)OC)cc2sc(Cl)cc21` (stereo not given), the survival is -6% (active).

In the case of `CSc1ncc(C(=O)NCc2ccccc2F)c(-c2ccccc2)n1`, the survival is 112%.

For the compound `Cc1cccc(NC(=O)CSc2ncc(-c3ccccc3)[nH]2)c1C`, the survival was 51%.

With `CCOC(=O)C1CCN(C(=O)CSc2n[nH]c(-c3ccccc3)n2)CC1`, the survival was 97%.

As to `Cc1cccc(Nc2nnc(-c3ccc(C)c(S(=O)(=O)N4CCCCC4)c3)c3ccccc23)c1`, the survival was 104%.

For `CCCNC(=O)c1ccc2nc(CCc3ccccc3)oc2c1`, the survival was 78%.

For the compound `Cc1ccc2c(=O)cc(C(=O)Nc3ccc(S(=O)(=O)Nc4ncccn4)cc3)oc2c1C`, the survival was 76%.

`CCOCN(C(=O)Cn1c(COC)nc2ccccc21)c1c(C)cccc1CC`: the survival is 95%.

Regarding `CCCn1c2ccccc2c2cnn(CC(=O)NCc3ccccc3Cl)c(=O)c21`, the survival was 108%.

In the case of `Cc1ccc(CNC(=O)c2nnn(Cc3ccc(F)cc3)c2N)cc1`, the survival was 91%.

Regarding `COc1ccc(CCNC(=O)c2cc(=O)c3c(C)cc(C)cc3o2)cc1OC`, the survival was 57%.

In the case of `Cc1cccc(Cn2c(COc3ccccc3)nc3ccccc32)c1`, the survival is -2% (active).

Regarding `CCOC(=O)c1ccc(NC(=O)CSc2ccc(-c3sc(C)nc3C)nn2)cc1`, the survival is 37% (active).

`CC(=O)Nc1c(C(=O)Nc2ccccc2F)oc2ccccc12`: the survival was 119%.

Take `CN1CCN(C(=O)C(=O)Nc2c3c(nn2-c2ccc(Cl)cc2)CSC3)CC1`: the survival was 72%.

As to `COc1ccc(N2CC(NC(=O)/C=C\c3ccc(OC)c(OC)c3)CC2=O)cc1` (stereo not given), the survival is 55%.

With `Cn1c(=O)c2c(-c3ccc(Br)cc3)n(CCc3ccccc3)cc2n(C)c1=O`, the survival is 89%.

For `CCOc1ccccc1NC(=O)Cn1c(=O)n(Cc2nc(C)no2)c(=O)c2ccccc21`, the survival was 81%.

Take `CCOc1ccc(OCC)c(NC(=O)c2nnn(Cc3cc(Br)ccc3OC)c2N)c1`: the survival was 61%.

As to `COc1ccccc1NC(=O)CN1C(=O)C(c2ccc(F)cc2)=NC12CCCCC2`, the survival is 72%.

`COc1ccc(-c2cc(C(F)(F)F)nc(S(=O)(=O)CCCC(=O)Nc3ccccc3C(F)(F)F)n2)cc1OC`: the survival was 70%.

Regarding `Cc1c(-c2nsc(NC(=O)c3cccc(Cl)c3)n2)nnn1-c1ccccc1C(F)(F)F`, the survival is -4% (active).

In the case of `Cc1ccc(CNC(=O)c2oc3ccc(S(=O)(=O)N4CCC(C)CC4)cc3c2C)cc1`, the survival was 57%.

Take `Cc1ccc(C)c(NC(=O)CN2CCN(C3CCCCC3)C(=O)C2=O)c1`: the survival is 94%.

Turning to `COC(=O)c1cc2oc(C)cc2n1Cc1ccc(Cl)cc1`, the survival was 73%.

As to `CS(=O)(=O)c1ccc2nc(NC(=O)CN3C(=O)c4ccccc4C3=O)sc2c1`, the survival is 85%.

Regarding `N#C/C(=C\c1ccc(Cl)cc1Cl)c1nc(-c2cccc(Cl)c2)cs1`, the survival was 79%.

As to `CCOC(=O)c1noc2ncn(Cc3cccc(C#N)c3)c(=O)c12`, the survival is 130%.

As for `COc1ccc(-c2nn3c(=O)cc(CN4CCN(C(=O)Nc5cc(C)ccc5C)CC4)nc3s2)cc1`, the survival is 99%.

As to `Cc1ccc(N2CCN(C(=O)NCc3noc4ccccc34)CC2C)cc1` (stereo not given), the survival was 30% (active).

Turning to `Cc1nnc2c(N3CCN(c4ccccc4)CC3)nc3ccc(C(=O)c4ccccc4)cc3n12`, the survival was 80%.

With `CCN(CC)CCCNC(=O)CN1N=C(c2ccccc2)CCC1=O`, the survival was 87%.

In the case of `CCOc1ccc(NC(=O)CC2C(=O)N(c3ccccc3)C(=O)N2Cc2cccc(OC)c2)cc1` (stereo not given), the survival is 102%.

Take `CCc1ccc(OCCSc2nc3ccccc3n2CC(=O)N2CCCCC2)cc1`: the survival is 40% (active).

In the case of `CCOc1ccc(CNC(=O)c2ccc3[nH]c(C)c(C)c3c2)cc1OC`, the survival was 67%.

Consider `COc1cc(C2Nc3c(C)cc(C)cc3-c3cc(C)nn32)cc(OC)c1O` (stereo not given), for which the survival was 131%.

For `Cc1cccc(CNC(=O)CCCN2C(=O)CCn3nc(-c4cn(C)c5ccccc45)cc32)c1`, the survival was -5% (active).

In the case of `Cc1ccc(S(=O)(=O)Nc2cccc(-c3ccc(N4CCC(C)CC4)nn3)c2)s1`, the survival is -1% (active).

Take `Cc1ccc(Cl)cc1N1CCN(C(=O)c2ccc3c(c2)N(Cc2ccccc2)CCS3)CC1`: the survival was 74%.

Regarding `CN(C1CCCCC1)S(=O)(=O)c1ccc2c(c1)c(=O)c(C(=O)NCCc1ccccc1)cn2C`, the survival is 79%.

Consider `CCOC(=O)c1ccc(NS(=O)(=O)c2ccc(Br)s2)cc1`, for which the survival was 38% (active).

Regarding `CCc1ccc(C(=O)c2cn(CC(=O)Nc3ccc4c(c3)OCCO4)c3ccc(CC)cc3c2=O)cc1`, the survival was 72%.

`Cc1ccccc1NS(=O)(=O)c1nnc(NC(=O)c2ccco2)s1`: the survival is 88%.

Regarding `Cc1ccc(/C=C/c2onc(C)c2S(=O)(=O)N2CCC(C(=O)Nc3ccccc3C(F)(F)F)CC2)cc1`, the survival is 75%.

For the compound `Cc1ccc(Cl)cc1-n1nnc(-c2nc(-c3ccc4c(c3)OCO4)no2)c1C`, the survival was 122%.

Take `CSc1cccc(-n2nnc(-c3nsc(NC(=O)c4cccs4)n3)c2C)c1`: the survival was 73%.

Regarding `COc1c(Cl)cc(Cl)cc1/C=C(\C#N)c1nc(-c2ccc(Cl)cc2)cs1`, the survival is 122%.

With `CC(C)c1nnc(N2C(=O)c3oc4ccccc4c(=O)c3C2c2ccccc2F)s1` (stereo not given), the survival was 64%.

In the case of `CCOC(=O)c1c(NC(=O)c2cc3nc(-c4ccc(Br)cc4)cc(C(F)(F)F)n3n2)sc(C(C)=O)c1C`, the survival was 83%.

Consider `O=C(NCCc1nc2ccccc2n1Cc1ccccc1)c1ccco1`, for which the survival was 113%.

Take `O=C(Cc1ccccc1)Nc1sc2c(c1C(=O)Nc1ccccc1)CCCCC2`: the survival is 50%.

On to `CCOc1ccc(-c2nnc(SCC(=O)NCCc3ccc(OC)c(OC)c3)nc2-c2ccc(OCC)cc2)cc1`, for which the survival was 98%.

Take `COc1ccc(N2CCN(c3oc(-c4ccc(COc5cccc(C)c5)o4)nc3C#N)CC2)cc1`: the survival was 102%.

As for `Cc1c2cnn(CC(=O)NCc3ccc(Cl)cc3)c(=O)c2c(C)n1Cc1ccc(F)cc1`, the survival was 62%.

Turning to `CCCCN(C)S(=O)(=O)c1cc(-c2cc(C)no2)ccc1C`, the survival was 84%.

Consider `Cc1noc(-c2ccc(-c3noc(-c4ccc(F)cc4)n3)cc2)n1`, for which the survival was 72%.

As to `CCOc1cccc(C2c3c(-c4cc(C)ccc4O)n[nH]c3C(=O)N2Cc2ccco2)c1` (stereo not given), the survival is 8% (active).

With `COc1ccc(CC(=O)Nc2ccc(-c3nc4ccccc4s3)c(C)c2)cc1OC`, the survival is 37% (active).

As for `COc1cccc(C(=O)Nc2nc3nc(C)c(C)c(=O)n3[nH]2)c1`, the survival was 104%.

For `O=C(Nc1cccc(Cl)c1)c1cc(-c2ccc3c(c2)OCCO3)on1`, the survival is 103%.

As for `COc1ccc(NC(=O)c2cnc(Nc3ccc(C)c(Cl)c3)c3ccccc23)c(OC)c1`, the survival was 63%.

Take `O=C(Nc1ccc(Cl)c(-c2nc3ccccc3o2)c1)c1cccc2c(Cl)cccc12`: the survival is 84%.

With `COC(=O)c1sccc1S(=O)(=O)N1CCN(c2ccccc2OC)CC1`, the survival is 74%.

With `COc1ccc(CCNC(=O)CCCn2c(=O)c3ccccc3n(Cc3ccccc3C#N)c2=O)cc1OC`, the survival was 87% (active).

With `O=C(CSc1nc(-c2ccccc2)cc(=O)[nH]1)Nc1ccccc1F`, the survival was 89%.

As to `COc1cccc(-c2cc(C(=O)Nc3cc(C)nn3-c3ccccc3)no2)c1`, the survival was 74%.

Regarding `CCC1=NN(C(=O)Cc2ccccc2)C(O)(c2ccccc2)C1` (stereo not given), the survival is 77%.

For the compound `O=C(NCCCN1CCCCCC1)c1ccc2c(c1)sc1nc(-c3ccccc3)cn12`, the survival is 44% (active).

On to `CC1CCCCN1CCCNC(=O)c1ccc2c(c1)sc1nc(-c3ccc(F)cc3)cn12` (stereo not given), for which the survival was 29% (active).

Consider `Cc1ccc(CNC(=O)c2ccc(-c3nc(CS(=O)c4ccccc4)c(C)o3)cc2)cc1` (stereo not given), for which the survival was 88%.

For the compound `Nc1c(-c2nc(-c3ccc(Cl)cc3)cs2)c2ccccn2c1C(=O)c1ccc2c(c1)OCO2`, the survival is 101%.

Turning to `Cc1nn(-c2ccccc2)c2sc(C(=O)Nc3cccc(Br)c3)cc12`, the survival is 30% (active).

Regarding `Nc1c(C(=O)c2ccc(F)cc2)sc(Nc2ccccc2F)c1S(=O)(=O)c1ccc(Br)cc1`, the survival was 67%.
